From PubChem BioAssay (NCATS) come the findings set out here.

Structures are written as SMILES. Inconclusive results are not listed. Values without a mark were called inactive. The source made the active and inactive calls. Calls come from the whole dose curve; as a rule, active = well fitted curve in the direction sought with a large enough effect; inconclusive = small, poorly fitted or top-dose-only effect, or another doubt; inactive = no such curve, though single readings can be large; an effect the other way counts as inactive or inconclusive.

The target of assay [1] is Rap guanine nucleotide exchange factor 3 (Homo sapiens) (UniProt O95398). Briefly: Confirmatory qHTS for antagonist of cAMP-regulated guanine nucleotide exchange factor 3 (EPAC1) (AID 1645880). Note: nearly all actives have a fitted effect of over 55% in size. Note: potency is the fitted concentration of half-maximal effect. A digest of the protocol: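 Nucleotide exchange uses 100 nM EPAC1, 250 nM RAP1B-BODIPY-GDP and 50 uM GDP, with compounds in a concentration-titration series. After 5 min at room temperature, fluorescence (480 nm ex/540 nm em) is read every 5 min for 30 min. Data are normalized to control ATA and DMSO.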
Rap guanine nucleotide exchange factor 3 (Homo sapiens), sequence (O95398 whole entry, looked up): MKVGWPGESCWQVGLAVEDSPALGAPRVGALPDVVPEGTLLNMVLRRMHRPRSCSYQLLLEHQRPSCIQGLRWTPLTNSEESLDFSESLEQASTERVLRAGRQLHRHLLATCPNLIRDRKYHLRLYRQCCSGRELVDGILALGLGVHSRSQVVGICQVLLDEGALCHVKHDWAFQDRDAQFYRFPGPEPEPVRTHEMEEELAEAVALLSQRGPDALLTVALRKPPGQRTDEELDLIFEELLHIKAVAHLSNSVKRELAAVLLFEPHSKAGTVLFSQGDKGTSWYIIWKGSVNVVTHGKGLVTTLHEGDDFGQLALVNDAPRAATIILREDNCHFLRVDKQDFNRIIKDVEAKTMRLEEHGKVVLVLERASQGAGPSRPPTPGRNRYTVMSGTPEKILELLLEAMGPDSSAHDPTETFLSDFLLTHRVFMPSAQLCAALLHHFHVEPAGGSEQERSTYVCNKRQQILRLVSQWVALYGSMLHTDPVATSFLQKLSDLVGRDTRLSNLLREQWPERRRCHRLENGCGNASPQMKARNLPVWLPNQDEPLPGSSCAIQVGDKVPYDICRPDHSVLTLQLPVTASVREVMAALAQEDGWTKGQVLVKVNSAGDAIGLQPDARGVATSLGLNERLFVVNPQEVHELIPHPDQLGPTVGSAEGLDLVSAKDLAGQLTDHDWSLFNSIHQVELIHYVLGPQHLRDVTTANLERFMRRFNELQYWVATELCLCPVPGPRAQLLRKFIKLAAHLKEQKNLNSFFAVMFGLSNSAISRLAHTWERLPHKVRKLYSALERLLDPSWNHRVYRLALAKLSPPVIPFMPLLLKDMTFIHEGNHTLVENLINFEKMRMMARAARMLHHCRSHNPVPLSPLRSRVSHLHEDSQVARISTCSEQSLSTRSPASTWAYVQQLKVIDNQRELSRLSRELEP

Assay [2] shares this target. The assay can be described thus: Confirmatory qHTS for agonist of cAMP-regulated guanine nucleotide exchange factor 3 (EPAC1) (AID 1645881).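 Note: EPAC1 catalysed release of BODIPY-GDP from Rap1B seen as fluorescence loss; 100% = effect of cAMP agonist control; nearly all actives have a fitted effect of over 75% in size.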 For orientation: In qHTS, concentration-response curves come from the screen itself.
Assay [3] addresses Rap guanine nucleotide exchange factor 4 (Homo sapiens) (UniProt Q8WZA2). Briefly: Confirmatory qHTS for agonist of cAMP-regulated guanine nucleotide exchange factor 4 (EPAC2) (AID 1645884).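 Note: nucleotide exchange releases bodipy-GDP from Rap1 and this lowers its fluorescence; % is set by controls: 0 for no effect and ±100 for the full control effect; nearly all actives have a fitted effect of over 65% in size.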
Assay [4] shares this target. The assay can be described thus: Confirmatory qHTS for antagonist of cAMP-regulated guanine nucleotide exchange factor 4 (EPAC2) (AID 1645885). For activity change, negative = inhibition: % is set by controls: 0 for no effect and ±100 for the full control effect. Note: nearly all actives have a fitted effect of over 25% in size. Note: potency is the fitted concentration of half-maximal effect.
Assay [5] addresses Rap guanine nucleotide exchange factor 3 (Homo sapiens) (UniProt O95398). The assay can be described thus: Counterscreen qHTS for antagonist of cAMP-regulated guanine nucleotide exchange factor 3 (EPAC1) (AID 1645888).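 Note: fluorescence loss as bound BODIPY-GDP is released from Rap1B; % of control where 0% means no effect.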 In short, it runs like this:
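Rap1B-BODIPY-GDP 250 nM + GDP 50 uM; cpds 7-pt, final 9.74 nM–152 uM (activator mode) or from 7.32 nM upwards (inhibitor mode); RT; FI 480/540 nm at 5 and 30 min, then ± cAMP, reread.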
(In general: A counterscreen serves to expose hits that act by an unwanted route or on another target.)

Rap guanine nucleotide exchange factor 4 (Homo sapiens), sequence (Q8WZA2 whole entry, looked up): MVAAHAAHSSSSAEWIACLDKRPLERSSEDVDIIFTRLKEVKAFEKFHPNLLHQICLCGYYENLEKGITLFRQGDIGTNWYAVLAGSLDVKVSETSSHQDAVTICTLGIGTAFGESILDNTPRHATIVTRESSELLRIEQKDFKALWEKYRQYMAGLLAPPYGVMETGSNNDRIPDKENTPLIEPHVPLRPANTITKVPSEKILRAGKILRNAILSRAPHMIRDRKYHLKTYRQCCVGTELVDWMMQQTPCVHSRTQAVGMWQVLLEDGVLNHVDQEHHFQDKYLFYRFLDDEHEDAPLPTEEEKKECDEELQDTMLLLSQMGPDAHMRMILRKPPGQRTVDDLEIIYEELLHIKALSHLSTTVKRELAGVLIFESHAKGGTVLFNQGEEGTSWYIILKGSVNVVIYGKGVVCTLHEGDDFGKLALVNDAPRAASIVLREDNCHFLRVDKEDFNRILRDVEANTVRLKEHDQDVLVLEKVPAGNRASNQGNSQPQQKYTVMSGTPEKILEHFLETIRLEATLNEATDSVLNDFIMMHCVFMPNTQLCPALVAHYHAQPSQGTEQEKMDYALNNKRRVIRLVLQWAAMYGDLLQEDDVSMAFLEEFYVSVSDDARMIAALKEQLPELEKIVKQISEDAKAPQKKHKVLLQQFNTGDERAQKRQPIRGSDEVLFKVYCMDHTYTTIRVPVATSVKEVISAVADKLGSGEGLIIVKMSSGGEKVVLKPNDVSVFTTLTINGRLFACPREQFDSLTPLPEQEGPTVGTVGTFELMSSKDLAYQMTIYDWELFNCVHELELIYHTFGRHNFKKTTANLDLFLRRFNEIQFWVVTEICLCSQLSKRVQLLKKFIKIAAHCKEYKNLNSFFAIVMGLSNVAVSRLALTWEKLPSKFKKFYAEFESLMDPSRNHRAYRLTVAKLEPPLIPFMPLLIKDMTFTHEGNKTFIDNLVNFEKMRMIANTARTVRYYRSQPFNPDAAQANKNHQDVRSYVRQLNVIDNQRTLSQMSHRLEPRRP

Turning to `CCCN1CCN(S(=O)(=O)c2ccc3c(c2)NC(=O)C(C)C(=O)N3)CC1` (stereo not given), the Potency result in assay [1], in assay [2], in assay [3], in assay [4] and in assay [5] was “inactive” in each case.
In the case of `CC(=O)C[C@H]1SC[C@@H](C(C)C)N1S(=O)(=O)c1ccc(C)cc1`, the Potency result in assay [1], in assay [2], in assay [3], in assay [4] and in assay [5] was “inactive” throughout.
Regarding `COCCn1c(SCC(=O)Nc2ccc3c(c2)CCC3)nc2ccccc2c1=O`, the Potency result in assay [1], in assay [2] and in assay [4] was “inactive” throughout. Also, the activation in assay [3] was -0.521% [at 17.1 µM, percent relative to cAMP agonist control]. Further, the activity change, negative = inhibition in assay [5] is -10.3% [at 30.8 µM].
With `COc1cccc(NC(=O)Cn2cc(C(=O)C3CC3)c3ccccc32)c1`, the Potency entry in assay [1], in assay [2], in assay [3], in assay [4] and in assay [5] was “inactive” each time.
On to `Cc1cc(NS(=O)(=O)c2ccc(NC(=O)Cc3ccc(Cl)c(Cl)c3)cc2)no1`, for which the Potency entry in assay [1], in assay [2], in assay [3], in assay [4] and in assay [5] was “inactive” each time.
As for `CCCN1C(=O)c2[nH]nc(-c3ccccc3)c2C1c1cccc(O)c1` (stereo not given), the Potency result in assay [1], in assay [2], in assay [3], in assay [4] and in assay [5] was “inactive” throughout.
For `O=C1OC(c2ccccc2)/C(=C(/O)c2ccccc2)C1=O` (stereo not given), the Potency result in assay [1], in assay [2] and in assay [4] was “inactive” in each case. In assay [3], the activation was 9.85% [at 17.1 µM, percent relative to cAMP agonist control]. Moreover, in assay [5], the activity change, negative = inhibition is -5.63% [at 30.8 µM].
Turning to `Clc1ccccc1Cn1c(-c2cccs2)nc2ccccc21`, the Potency result in assay [1], in assay [2], in assay [3], in assay [4] and in assay [5] was “inactive” in each case.
For the molecule `Cc1nc(Cl)sc1C(=O)NC(C)c1ccc(Cl)cc1` (stereo not given), the Potency entry in assay [1], in assay [2], in assay [3], in assay [4] and in assay [5] was “inactive” each time.
Regarding `O=C(/C=C/c1ccco1)Nc1ccc(Cl)c(-c2nc3cc(Cl)ccc3o2)c1`, in assay [1], the Potency was 75.7 µM (active). Moreover, the Potency result in assay [2], in assay [3], in assay [4] and in assay [5] was “inactive” each time.
As to `CCOc1cc(S(=O)(=O)N(CC)CC)ccc1Cl`, the Potency entry in assay [1], in assay [2] and in assay [4] was “inactive” in each case. Moreover, the activation in assay [3] is 7.51% [at 17.1 µM, percent relative to cAMP agonist control]. For the same molecule, the activity change, negative = inhibition in assay [5] was -20.8% [at 30.8 µM].
Consider `O=C1OC(c2ccc3ccccc3c2O)(c2ccc3ccccc3c2O)c2ccccc21`, for which, in assay [1], the Potency is 75.7 µM (active). Also, the Potency entry in assay [2], in assay [3], in assay [4] and in assay [5] was “inactive” each time.
Consider `O=C1N=c2ccccc2=C1c1sc(Nc2ccc(O)cc2)nc1O`, for which, in assay [1], the Potency was 30.1 µM (active). For the same molecule, the Potency result in assay [2], in assay [3], in assay [4] and in assay [5] was “inactive” each time.
Take `O=C(NCC(c1ccco1)N1CCN(c2ccccc2F)CC1)c1cccs1` (stereo not given): the Potency entry in assay [1], in assay [2] and in assay [4] was “inactive” in each case. The activation in assay [3] was 5.11% [at 17.1 µM, percent relative to cAMP agonist control]. Also, the activity change, negative = inhibition in assay [5] was 6.53% [at 30.8 µM].
As to `Cc1ccccc1CNC(=O)CCC(=O)N1CCSc2ccccc21`, the Potency entry in assay [1], in assay [2], in assay [3], in assay [4] and in assay [5] was “inactive” each time.
In the case of `CNc1nc(-c2ccc(OC)cc2)c(-c2ccc(OC)cc2)s1`, the Potency result in assay [1], in assay [2], in assay [3] and in assay [5] was “inactive” each time. Also, in assay [4], the Potency is 23.9 µM (active).
In the case of `O=C(CSc1nnc(SCc2ccccc2)s1)N/N=C/C=C/c1ccco1`, in assay [1], the Potency was 12.6 µM (active). Further, the Potency entry in assay [2] and in assay [4] was “inactive” in each case. Besides, the activation in assay [3] was 3.41% [at 17.1 µM, percent relative to cAMP agonist control]. Moreover, the activity change, negative = inhibition in assay [5] was -6.93% [at 30.8 µM].
Take `Cc1cc(C)c(NC(=O)Cn2c(=O)n(Cc3ccc(C(=O)NCc4ccco4)cc3)c(=O)c3sccc32)c(C)c1`: the Potency in assay [1] is 75.7 µM (active). Also, the Potency result in assay [2], in assay [3], in assay [4] and in assay [5] was “inactive” each time.
As to `Cc1ccc(C(=O)Nc2ccc(N3CCOCC3)c3nonc23)cc1[N+](=O)[O-]`, in assay [1], the Potency was 47.8 µM (active). For the same molecule, the Potency entry in assay [2], in assay [3], in assay [4] and in assay [5] was “inactive” each time.
With `Cc1ccc(Cl)c2sc(N3CCN(C(=O)c4ccco4)CC3)nc12`, the Potency entry in assay [1], in assay [2] and in assay [4] was “inactive” in each case. Also, the activation in assay [3] is 3.67% [at 17.1 µM, percent relative to cAMP agonist control]. Further, the activity change, negative = inhibition in assay [5] is -12.9% [at 30.8 µM].
With `Cc1[nH][nH]c(=O)c1C(c1c(C)[nH][nH]c1=O)c1cn(Cc2ccccc2Cl)c2ccccc12`, in assay [1], the Potency was 75.7 µM (active). Also, the Potency entry in assay [2], in assay [3], in assay [4] and in assay [5] was “inactive” throughout.
Turning to `COC(=O)c1cc2oc(C)cc2n1Cc1ccccc1Cl`, the Potency entry in assay [1], in assay [2], in assay [3], in assay [4] and in assay [5] was “inactive” in each case.
In the case of `CCOc1ccccc1NC1c2ccccc2C(=O)N1Cc1ccco1` (stereo not given), the Potency result in assay [1], in assay [2], in assay [3], in assay [4] and in assay [5] was “inactive” throughout.
On to `COc1ccc(C(=O)c2c(-c3ccc(OC)cc3)oc3ccccc23)cc1`, for which the Potency entry in assay [1], in assay [2], in assay [3] and in assay [5] was “inactive” each time. Besides, in assay [4], the Potency is 15.1 µM (active).
Turning to `COc1ccc(C2C=C(c3ccccc3)Nc3nnnn32)cc1` (stereo not given), the Potency entry in assay [1], in assay [2], in assay [3], in assay [4] and in assay [5] was “inactive” throughout.
For the molecule `Cc1cccc(NCC(=O)N/N=C\c2ccc[nH]2)c1`, the Potency entry in assay [1], in assay [2], in assay [3], in assay [4] and in assay [5] was “inactive” in each case.
